From the antibiotic and cytotoxicity screens of Wong et al. (2023) come the findings set out here.

Hit rate of the full screen: of about 39,000 compounds, about 1,500 (3.8%) were called active. This is one part of a sample in which actives are shown more often than they occur.

For the assay, the system named is HSkMC (human skeletal muscle cells). Description: cytotoxicity call (relative viability < 0.9). The note with it: 10 µM.
For `COc1nsnc1N1CCOCC1`, the cytotoxicity call was “inactive”.
As for `C=CC1=C(C)c2cc3[nH]c(cc4nc(cc5[nH]c(cc1n2)c(C)c5CCC(=O)O)C(CCC(=O)O)=C4C)c(C)c3C=C`, the cytotoxicity call is “inactive”.
The value for `OCCN1CCOCC1` was “inactive”; that for `COc1ccc(CN(C)C[C@@H]2OCCCC[C@H](C)Oc3ccc(NC(=O)CCC(F)(F)F)cc3C(=O)N([C@@H](C)CO)C[C@@H]2C)cc1` was “inactive”; that for `Cc1noc(C)c1NC(=O)N(C)C[C@@H]1OCCCC[C@H](C)Oc2ccc(NS(=O)(=O)c3ccccc3)cc2C(=O)N([C@@H](C)CO)C[C@@H]1C` was “inactive”.
In the case of `O=C(C[C@@H]1CC=CC[C@@H](NC(=O)OCC2c3ccccc3-c3ccccc32)C(=O)OC[C@H](Cc2ccccc2)NC1=O)N[C@H](CO)Cc1ccccc1`, the cytotoxicity call is “inactive”.
Consider `Cc1noc(C)c1NC(=O)Nc1ccc2c(c1)C(=O)N([C@H](C)CO)C[C@H](C)[C@@H](CN(C)C(=O)Nc1cccc3ccccc13)OCCCC[C@H](C)O2`, for which the cytotoxicity call is “inactive”.
As to `Cc1ccsc1[C@@H](O)CN`, the cytotoxicity call is “inactive”.
Under `C[C@H](CO)N1C[C@H](C)[C@@H](CN(C)Cc2ccc(C(F)(F)F)cc2)Oc2c(NC(=O)Nc3ccc(F)cc3)cccc2C1=O` stands “inactive”; under `O=C(NO)c1cn(-c2cccc(C(=O)N3CCC4(CC3)C(=O)NCN4c3ccccc3)c2)nn1`, “active”; under `NCCCCCNC(=O)[C@H]1C[C@H]2C(=O)NCC(=O)N2[C@H]1c1cccc(OCCO)c1`, “inactive”.
Turning to `COc1ccc(NC(=O)N(C)C[C@@H]2OCCCC[C@H](C)Oc3ccc(NC(=O)Nc4c(C)noc4C)cc3C(=O)N([C@@H](C)CO)C[C@H]2C)cc1`, the cytotoxicity call was “inactive”.
With `COc1ccc(CN(C)C[C@@H]2OCCCC[C@@H](C)Oc3ccc(NC(=O)Nc4cccc5ccccc45)cc3C(=O)N([C@@H](C)CO)C[C@@H]2C)cc1`, the cytotoxicity call was “inactive”.
As for `C[C@@H]1CN([C@H](C)CO)S(=O)(=O)c2ccc(/C=C/c3ccccc3)cc2O[C@H]1CN(C)C(=O)Nc1cc(F)ccc1F`, the cytotoxicity call was “active”.
The value for `C[C@@H]1CN([C@@H](C)CO)C(=O)c2cc(C#Cc3ccccc3F)cnc2O[C@@H]1CN(C)C(=O)Cc1ccncc1` was “inactive”; that for `CCN(CC)CCCCNc1ncc2cc(-c3cc(OC)cc(OC)c3)c(NC(=O)NC(C)(C)C)nc2n1` was “active”.
The value for `C[C@H](CO)N1C[C@H](C)[C@@H](CN(C)Cc2ccc(C(F)(F)F)cc2)Oc2ccc(NC(=O)Nc3ccc(C(F)(F)F)cc3)cc2C1=O` was “inactive”; that for `CC1(C)CCC(CN2CCN(c3ccc(C(=O)NS(=O)(=O)c4ccc(NCC5CCOCC5)c([N+](=O)[O-])c4)c(Oc4cnc5[nH]ccc5c4)c3)CC2)=C(c2ccc(Cl)cc2)C1` was “inactive”.
